Most compounds without a hit are left out; they make up all but 2.6% or so of the library.
eIF4E 4G PPI = eIF4E–eIF4G protein interaction inhibitors, primary screen, biochemical, uHTS, TR-FRET, eIF4GI fragment; inhibition, % at 21.7 µM; TR-FRET eIF4E-eIF4GI(517-606) binding, 2 h; 0.37% of 220,000 active; Eukaryotic translation initiation factor 4E (Mus musculus) + Eukaryotic translation …; AID 782, 2007;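 active = inhibition above about 30%, limit read from the data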;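 also: 0% = full FRET control wells and 100% = background wells lacking eIF4GI fragment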
Mcl1-Bid inh = Mcl-1/Bid binding inhibitors, primary screen, biochemical, TR-FRET, 1536-well | Induced myeloid leukemia cell differentiation protein Mcl-1 (Homo sapiens), Q07820 | TR-FRET Mcl-1/Bid-Dy647 peptide binding | inhibition, % at 21.7 µM | 0.97% of 220,000 active;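 active = compounds that cut the binding signal by more than half at the single screening dose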;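 also: His-tagged Mcl-1 with europium anti-His antibody binding Bid BH3 peptide; 0% = Mcl-1 plus peptide wells and 100% = peptide-only wells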
Target sequence (Q07820 whole entry, looked up): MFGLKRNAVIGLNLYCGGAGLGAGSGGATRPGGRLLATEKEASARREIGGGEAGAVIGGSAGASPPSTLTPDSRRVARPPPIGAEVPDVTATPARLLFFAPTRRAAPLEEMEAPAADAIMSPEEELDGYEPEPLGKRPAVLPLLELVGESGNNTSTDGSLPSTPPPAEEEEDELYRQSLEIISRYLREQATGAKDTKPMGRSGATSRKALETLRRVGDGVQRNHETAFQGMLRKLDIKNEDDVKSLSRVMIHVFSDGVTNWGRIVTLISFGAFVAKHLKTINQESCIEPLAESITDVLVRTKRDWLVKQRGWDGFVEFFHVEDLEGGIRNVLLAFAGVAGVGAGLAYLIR
Mcl1-Noxa inh = Mcl-1/Noxa binding inhibitors, primary screen, biochemical, TR-FRET, 1536-well; TR-FRET Mcl-1/Noxa peptide binding, 2 h; inhibition, % at 21.7 µM; 1.5% of 220,000 active; AID 1022, 2008;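 active = compounds that cut the protein-peptide binding signal by more than 50% relative to plate controls in a single-dose test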;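 also: His-tagged Mcl-1 with rhodamine Noxa BH3 peptide and terbium anti-His antibody; 0% = Mcl-1 plus Noxa peptide wells and 100% = peptide-only wells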
MCL1-BIM inh = inhibitors of MCL1 binding to BIM-BH3, primary screen, biochemical, fluorescence polarization. Induced myeloid leukemia cell differentiation protein Mcl-1 (Homo sapiens), Q07820. GST-MCL1 / FITC-Bim-BH3 fluorescence polarization. inhibition, % at 10.9 µM. 0.68% of 320,000 active. AID 2057, 2009;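 active = inhibition above the mean inhibition of all tested compounds plus 3 SD, set per campaign, cut at about 40% in these data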;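 also: 0% = DMSO wells and 100% = unlabeled Bim-BH3 peptide control; higher means more loss of mP so more displacement of Bim peptide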
Mcl-1 Bim block = inhibitors of Bim peptide binding to Mcl-1, primary screen, biochemical, bead-based flow cytometry, multiplex. Bim peptide-Mcl-1 binding. inhibition, % at 10 µM. 0.1% of 190,000 active. AID 1009, 2008; in the data active = inhibition above about 40%;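 also: 0% = no compound tracer wells and 100% = peptide blocker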
14-3-3 Bad inh = inhibitors of 14-3-3 zeta/Bad binding, primary screen, biochemical, TR-FRET, bovine 14-3-3 zeta. TR-FRET 14-3-3zeta/Dy647-pBad peptide displacement, 1 h. 0.71% of 220,000 active. AID 781, 2007. 14-3-3 protein zeta/delta (Bos taurus), P63103. inhibition, % at 21.7 µM;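 active = inhibition above about 70%, limit read from the data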;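 also: 0% = full 14-3-3 plus peptide FRET controls and 100% = background without 14-3-3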
Target sequence (P63103 whole entry, looked up): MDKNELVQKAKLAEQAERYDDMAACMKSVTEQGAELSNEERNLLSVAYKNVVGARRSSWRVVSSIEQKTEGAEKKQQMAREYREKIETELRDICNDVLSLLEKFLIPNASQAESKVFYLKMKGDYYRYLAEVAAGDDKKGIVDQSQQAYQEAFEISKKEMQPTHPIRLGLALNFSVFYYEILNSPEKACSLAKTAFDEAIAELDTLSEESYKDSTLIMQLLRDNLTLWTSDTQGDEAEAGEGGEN
Bcl-xL conf = Bcl-xL inhibitors blocking Bim BH3 binding, confirmation, counter-screen for MCL1 inhibitor project, biochemical, fluorescence polarization | GST-Bcl-xL / FITC-Bim BH3 peptide FP binding | shares compounds with MCL1-BIM inh | 54% of 1,700 active | AID 2166, 2009 | inhibition, % at 10.9 µM;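 active = inhibition above a cutoff equal to the mean inhibition of all tested compounds plus 3 SD, cut at about 30% in these data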;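 also: 0% = DMSO wells and 100% = unlabeled Bim BH3 control peptide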
MCL1 BIM confirm = inhibitors of MCL1 binding to BIM-BH3, confirmation, biochemical, fluorescence polarization, triplicate; shares compounds with MCL1-BIM inh; GST-MCL1 / FITC-Bim-BH3 fluorescence polarization; inhibition, % at 10.9 µM; 61% of 1,700 active; AID 2168, 2009;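 active = inhibition above the average of all tested compounds plus 3 SD, cut at about 40% in these data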;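 also: 0% = DMSO wells and 100% = unlabeled Bim-BH3 control peptide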
* hit, by the source's call; x = no result given; + = active, no number.

SMILES	eIF4E 4G PPI	Mcl1-Bid inh	Mcl1-Noxa inh	MCL1-BIM inh	Mcl-1 Bim block	14-3-3 Bad inh	Bcl-xL conf	MCL1 BIM confirm
Cc1ccc(/C=C/C(=O)NCc2ccccn2)o1	20	-75	74*	41*	-8	6	21	51*
COc1cccc(-c2cc(C(=O)Nc3nc4ccccc4s3)c3ccccc3n2)c1	1	-1	-5	6	-2	1	x	x
CCSc1ncc(/C=N/Nc2ccccc2)n1C	-5	7	15	0	-1	-4	x	x
Cc1cccc2nc3ccccc3nc12	-1	-18	5	-5	0	-8	x	x
CCOC(=O)C(=O)N/N=C/c1ccc(F)cc1	4	-7	5	10	x	4	x	x
CNc1ccc2c3c(cccc13)C(=O)N(C)C2=O	x	x	x	+	x	x	+	+
S=C(Nc1ccc(N2CCOCC2)cc1)Nc1ccc2nc(-c3ccco3)c(-c3ccco3)nc2c1	-5	-10	81*	+	-5	5	118*	150*
CCCCn1c(N)c(N(CCOC)C(=O)c2cccc(-n3cnnn3)c2)c(=O)[nH]c1=O	x	x	x	-4	x	x	x	x
O=c1[nH]c2cc3c(cc2cc1CN(Cc1ccc2c(c1)OCO2)Cc1nnnn1CC1CCCO1)OCO3 (configuration not stated)	6	-14	13	74*	-2	-6	10	7
O=C(c1ccccc1)c1c2c(cc3sc4ccccc4[n+]13)-c1cccc3cccc-2c13	-57	29	38	116*	8	-7	62*	71*
Cc1ccc(C2(c3ccccc3)NC(=O)N(CC(=O)NCc3ccccc3)C2=O)cc1C (configuration not stated)	x	x	x	-14	x	x	x	x
COc1ccc(C2C=C(c3ccccc3)Nc3nc(CCCO)nn32)cc1 (configuration not stated)	-2	-21	5	30	-4	1	x	x
COc1cccc(Nc2nc(-c3sc(NC(=O)c4ccccc4)nc3C)cs2)c1	-12	-43	20	-11	-5	52	x	x
CN(C)CCCN1C(=O)c2cccc3c([N+](=O)[O-])ccc(c23)C1=O	7	-6	14	77*	0	8	92*	125*
O=C(Nc1ccccc1C(=O)N1CCCCC1)c1cc(F)c(F)cc1Cl	x	x	x	-6	x	x	x	x
COc1cc([C@@H]2[C@H]3CN(C)CC=C3C(C#N)=C(N)C2(C#N)C#N)cc2c1OCO2	1	-13	9	52*	-3	-13	21	24
COc1ccccc1CNC(=O)COC(=O)c1ccc(-n2cnnn2)cc1	x	x	x	-6	x	x	x	x
CCN(CC(=O)Nc1ccc(NC(C)=O)cc1)C(=O)CSc1ncnc2sc(C)c(C)c12	x	x	x	7	x	x	x	x
CCOc1ccc(NC(=O)CN(C)C(=O)c2c(C)nn(-c3ccccc3)c2Cl)cc1OCC	x	x	x	-9	x	x	x	x
O=C(CSc1nnc(Nc2ccccc2F)s1)NCc1ccco1	-8	-54	30	x	0	-6	x	x
CCCS(=O)(=O)c1cn2cccc(N)c2c1S(=O)(=O)CCC	2	-66	-3	102*	1	-14	30	21
N#CC1=C(N)C(C#N)(C#N)C(c2cccnc2)C2CCCC=C12 (configuration not stated)	-17	-9	31	81*	0	-1	75*	85*
COc1cc(NC(=O)COC(=O)Cc2ccsc2)cc(OC)c1	x	x	x	-3	x	x	x	x
Cc1ccccc1N=C(N)Nc1ccccc1C	x	x	x	71*	x	x	63*	85*
O=C(Cn1nnc(-c2ccccc2)n1)N/N=C/c1cccc([N+](=O)[O-])c1O	-3	-109	44	46*	0	-4	47*	87*
SMILES	eIF4E 4G PPI	Mcl1-Bid inh	Mcl1-Noxa inh	MCL1-BIM inh	Mcl-1 Bim block	14-3-3 Bad inh	Bcl-xL conf	MCL1 BIM confirm
O=C1OC(C(=O)O)Cc2ccccc21 (configuration not stated)	4	-1	23	64*	1	-4	2	5
O=C(Nc1ccc(N2CCN(C(=O)c3ccccc3)CC2)cc1)c1ccc(Br)o1	8	-38	-3	-2	0	-1	x	x
CCOc1ccc(N(C)c2ccc(/C=C3/SC(=S)NC3=O)cc2)cc1	x	x	x	-57	x	x	x	x
COc1cc(OC)cc(C(=O)NCCCCCCNC(=O)c2cc(OC)cc(OC)c2)c1	x	x	x	48*	x	x	38*	49*
Cc1c(-c2ccccc2)[n+](=O)c(-c2ccc(Cl)cc2)c(C)n1[O-]	-4	-28	10	-5	0	-4	x	x
O=C(N/N=C/c1ccc(F)cc1)c1cc(-c2ccco2)nc2ccccc12	27	98*	104*	64*	-1	43	33*	80*
CCOc1ccc(NC(=O)c2cccc(-n3cccc3)c2)cc1S(=O)(=O)N1CCOCC1	x	x	x	67*	x	x	4	56*
CCCCN(C(=O)c1cccc(S(=O)(=O)N2CCN(C)CC2)c1)c1c(N)n(CCC)c(=O)[nH]c1=O	x	x	x	-1	x	x	x	x
CC1=CC(c2ccccc2)n2nc(NC(=O)CCC(=O)O)nc2N1 (configuration not stated)	-1	-8	4	0	x	1	x	x
CCCCNC(=O)N1CCCN(c2ccc(C#N)cn2)CC1	x	x	x	10	x	x	x	x
COc1ccc(-c2csc(NC(=O)C3CC(=O)N(c4ccc5c(c4)OCCO5)C3)n2)cc1 (configuration not stated)	1	-46	19	4	-3	0	x	x
COc1ccccc1-n1nnnc1SCC(=O)Nc1ccc(C)c(N)c1	x	x	x	139*	x	x	25	22
Cc1ccc(C(=O)O)cc1N1C(=O)c2cccc3c([N+](=O)[O-])ccc(c23)C1=O	x	x	x	102*	x	x	47*	76*
COc1ccccc1C1C=C(c2ccc(Cl)cc2)Nc2nc(NS(C)(=O)=O)nn21 (configuration not stated)	8	-14	-7	71*	-1	-7	46*	59*
CC(=O)N/N=C/c1cc(C(C)C)cc(/C=N/NC(C)=O)c1O	-1	-27	-8	100*	0	-22	92*	101*
